# Bioassay records as filed in PubChem BioAssay.
# Most compounds without a hit are left out; they make up all but 21% or so of the library.
# Shiga inhibitor: inhibitors of Shiga toxin in Vero cells | Vero cells, Shiga toxin protein synthesis inhibition reporter | inhibition, % at 38.7 µM | actives 9.2% (n = 290,000) | AID 2315; in the data active = inhibition mostly above about 28%, no sharp cut-off; inactive = mostly below about 43%; note: 0% is about no effect
# Pf growth 48h: inhibits P. falciparum growth in the first generation, 48 h; P. falciparum luciferase growth in erythrocytes, 48 h; AID 504832; actives 5.9% (n = 310,000); Potency, µM (highest dose often 28.7 µM), for the others: at the highest dose activity change, negative = inhibition, usual class: inhibitors; note: potency is the fitted concentration of half-maximal effect; % is set by controls: 0 for no effect and ±100 for the full control effect
#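 Compounds are pin-transferred into medium, infected erythrocytes (2% hematocrit, 0.1% parasitemia final) are added, and plates sit one parasite generation at 37 C in 5% CO2. Detection reagent is then added and luminescence measured.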
# Cycloheximide cs: counter-screen for Shiga toxin inhibitors: cycloheximide protein synthesis inhibition; cell reporter, cycloheximide protein synthesis inhibition counterscreen; max response, %; actives 12% (n = 300,000); AID 2314; in the data active = max response mostly above about 13%, no sharp cut-off; inactive = mostly below about 14%; note: read at 38.3 µM for the half of the compounds with a filed dose; 0% is about no effect
# Pf growth 96h: inhibits malaria parasite growth, 96 h | P. falciparum luciferase reporter growth, 96 h | Potency, µM (series often up to 28.7 µM), for inactives: at the highest dose activity change, negative = inhibition, hits mostly inhibitors | actives 6.9% (n = 320,000) | AID 504834; note: potency is the fitted concentration of half-maximal effect; % is set by controls: 0 for no effect and ±100 for the full control effect
#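 Delayed-death screen, second-generation endpoint: infected erythrocytes, 2% hematocrit, 0.05% parasitemia final; 96 hours at 37 C, 5% CO2; luciferase detection reagent; luminescence decrease equals reduced growth.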
# The depositor's hits bear a star; i = inactive; ? = inconclusive; nt = no result shown; + = active, no number; [ ] = dose if it differs, or a comment. Unless noted, calls come from the whole dose curve; as a rule, active = well fitted inhibition curve with a large enough effect; inconclusive = small, poorly fitted or top-dose-only effect, or another doubt; inactive = no such curve, though single readings can be large or run the other way.
SMILES,Shiga inhibitor,Pf growth 48h,Cycloheximide cs,Pf growth 96h
Cc1cc(C(=O)CNCc2ccco2)c(C)n1-c1ccc(F)cc1,74*,81%,38*,19%
O=C(Oc1ccc([N+](=O)[O-])cc1)c1cc(-c2ccccc2)nc2ccccc12,28,21%,-2,0%
CN1CCN(c2ccc(C(=O)c3ccccc3)cc2[N+](=O)[O-])CC1,32*,47%,40*,?
O=C(NC1CCCC1)c1ccc2nc[nH]c2c1,16,4%,-1,-19%
O=C(Nc1ccccc1Br)C(=O)N1CCCC1,+,23%,40*,49%
CSc1ccccc1OCc1cc(C(=O)NCc2ccc(C)s2)no1,41*,-9%,23*,-19%
Cc1cccc(NC(=O)c2ccc(NC(=O)c3ccccc3Br)cc2)c1,37,-13%,20*,-19%
COc1ccc(C2=CC(=O)C[C@H](c3ccc(OC)cc3)C2)cc1,nt,10%,nt,47%
CCN1C(=O)CSC1=Nc1ccccc1Cl,-2,1%,-3,4%
c1ccc(-c2ncc(CSc3nncn3-c3ccccc3)s2)cc1,19,nt,6,?
NS(=O)(=O)c1ccc(NC(=O)c2cc(-c3cc(Cl)ccc3O)n[nH]2)cc1,8,?,3,?
COc1cc(CC(=O)N(C)CC(=O)Nc2ccc(Cl)c(C(F)(F)F)c2)cc(OC)c1OC,-7,?,-6,?
CC(C)c1ccc(NC(=S)NC2CCN(Cc3ccccc3)CC2)cc1,-6,10µM*,0,?
COc1ccc(Cl)cc1C(=O)Nc1ccc(S(=O)(=O)N2CCCC2)cc1,-32,40%,3,nt
S=C(NCc1ccco1)Nc1cc(-c2ccccc2)[nH]n1,98*,25%,28*,30%
CCN(CC)c1ccc(NC(=O)c2cccc(OC)c2)c(C)c1,25,4%,17*,148%
COc1cc(-c2[nH]nc3c2C(c2ccco2)C(C#N)=C(N)O3)cc(OC)c1OC (stereo not drawn),-10,?,-3,?
CCOC(=O)c1ccc(-c2ccc3c(=O)c4ccccc4n(C)c3c2)cc1F,-5,87%,11,2%
O=C(Cc1ccccc1)Nc1ccccc1C(=O)N1CCCCCC1,-7,37%,6,?
COc1cccc(C2C3=C(N=c4s/c(=C\c5cccc(O)c5)c(=O)n42)c2ccccc2CC3)c1OC (stereo not drawn),-6,2.3µM*,-1,?
CN(C)c1ccc(NC(=O)CSc2nnc(-c3cnccn3)n2C)cc1,37,-19%,13*,?
CCOc1cccc(-c2c(C(=O)N/N=C/c3cccnc3)nnn2-c2nonc2N)c1,-1,7%,-7,?
COc1cc(N/N=C(\C)c2ccc(O)c(C)c2)nc(-c2ccccc2)n1,15,?,21,?
O=C(NCC(O)c1ccccc1)c1ccccc1 (stereo not drawn),60*,233%,32*,262%
Cc1ccc2c(c1)N=C(c1ccccc1)CC(C(Cl)Cl)=N2,84*,168%,37*,-37%
SMILES,Shiga inhibitor,Pf growth 48h,Cycloheximide cs,Pf growth 96h
Cc1sc(NC(=O)c2ccco2)c(C(c2ccc(F)cc2)N2CCN(C)CC2)c1C (stereo not drawn),32,?,14,?
O=C1C2=C(C(=O)c3ccccc31)C1O[C@](c3ccsc3)(Cc3ccccc31)O2,i,1.2µM*,2,39%[5.75 µM]
CC(=O)c1ccc(OC(=O)N(c2ccccc2)c2ccccc2)cc1,-5,nt,-3,-28%
CCC(=O)c1ccc(OC(=O)C2CCN(C3=NS(=O)(=O)c4ccccc43)CC2)cc1,nt,51%,nt,0%
COC(=O)C1=C(N)Oc2c(c(=O)oc3ccccc23)[C@]12C(=O)N(C)c1ccccc12,-4,0%,2,-3%
Cc1ccc(NC2=C(C(=O)c3ccccc3)N(C)S(=O)(=O)c3ccccc32)cc1,-4,9.3µM*,3,12µM*
Cc1ccc(C(=O)OCC(=O)N2CCOCC2)c(C)c1,39,37%,18*,61%
Cc1nc(NC(=O)c2cc(-n3cnnc3)ccc2Cl)ccc1Br,14,-11%,-3,-9%
O=C(c1cccc(S(=O)(=O)N2CCCCC2)c1)N1CCc2ccccc21,8,11%,-3,1.2µM*
CN(Cc1cn(C)c2ccccc12)C(=S)Nc1cc(F)cc(F)c1,-5,12µM*,-3,-11%
CCOC(=O)C1(CC2CCCCO2)CCN(Cc2cc3ccccc3[nH]2)CC1 (stereo not drawn),7,31%,-1,?
O=C(N/N=C/c1cccc(O)c1)NC1CCCCC1,89*,4%,30,0%
C/C(=N\NC(=O)C(N)=O)c1cccc([N+](=O)[O-])c1,16,8%[5.75 µM],13,-25%[5.75 µM]
Cc1ccc(CCNC(=O)NC(C)(C)C)cc1,69*,67%,30*,nt
CC(=O)c1cccc(N(CC(=O)NC2CCCC2)C(=O)c2csnn2)c1,-8,38%,4,2%
C=CCN1C(=O)N(CC=C)c2cccc3cccc1c23,-3,0%,-2,20%
O=C(COC(=O)/C=C/c1cccc(C(F)(F)F)c1)NC1CCS(=O)(=O)C1 (stereo not drawn),nt,-27%,nt,-14%
CC1(C)CC(NC(=O)Nc2ccc([N+](=O)[O-])cc2)CC(C)(C)N1,18,-28%,-3,-12%
CCNC(=O)c1ccc(CSc2ccc(Cl)cc2)cc1,55*,4.7µM*,34*,?
OCCC1CN(Cc2ccccc2O)CCN1CCCc1ccccc1 (stereo not drawn),-7,6.6µM*,-4,-10%
Cc1noc(NS(=O)(=O)c2ccc(N/C=C\C(=O)c3ccc4c(c3)OCO4)cc2)c1C,72*,51%,37*,?
CC1Cc2cc(S(=O)(=O)NCc3ccccc3)ccc2N1C(=O)C1CC1 (stereo not drawn),2,26%,26*,?
CN(C)c1cccc(C(=O)N(Cc2ccccc2)Cc2ccccc2)c1,-3,-12%,1,10µM*
C=CCNC(=S)Nc1sc2c(c1C#N)CCCC2,68,5%,23*,?
O=C(CCc1nnc2ccc(NCc3ccccc3Cl)nn12)NC1CCCCC1,10,?,7,19%
CCCCCc1ccc(-c2nnc(N)s2)cc1,74*,-12%,43*,29%
